In the supplement of paper PMC10981050:
Where “and” joins values, the source holds several entries; their conditions need not be identical. Identical values can stand only once. Counter-ions that a name gives are not always drawn.

How the values were obtained:
Test in all cases: cell viability relative to vehicle control; higher = less cytotoxic
Conditions in all cases: 10 µM
K562 = test system: K562
Outline: (§1)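 Mutant clones made by CRISPR editing and their isogenic wild-type counterparts, from four leukaemia lines, were exposed to a single 10 µM dose of each library compound for 48 h. The supernatant was then removed and CellTiter-Glo luminescence was read. Viability was reported as percent of the on-plate vehicle control.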

MARIMO = test system: MARIMO
Outline: as §1

MOLM14 = test system: MOLM14
Outline: as §1

OCI-AML2 = test system: OCI-AML2
Outline: as §1

| SMILES | cell viability (K562; SRSF2 genotype: SRSF2 P95H/wt) | cell viability (K562; SRSF2 genotype: SRSF2 wt/wt) [%] | cell viability (MARIMO; SRSF2 genotype: SRSF2 P95H/wt) [%] | cell viability (MARIMO; SRSF2 genotype: SRSF2 wt/wt) [%] | cell viability (MOLM14; SRSF2 genotype: SRSF2 P95H/wt) [%] | cell viability (MOLM14; SRSF2 genotype: SRSF2 wt/wt) [%] | cell viability (OCI-AML2; SRSF2 genotype: P95H/wt) [%] | cell viability (OCI-AML2; SRSF2 genotype: wt/wt) [%] |
| --- | --- | --- | --- | --- | --- | --- | --- | --- |
| CCCc1cc2c(N3CCN(C4=NCC(C)(C)S4)CC3)ncnc2s1 [MI-2 (Menin-MLL inhibitor)] | 73.4% and 74.9% | 71.4 | 62.1 | 57.1 | 76.2 | 84.1 | 45.1 | 53.3 |
| c1ccc(-c2[nH]ncc2-c2ccnc3ccccc23)nc1 | 105% and 109% | 105 | 107 | 106 | 109 | 104 | 112 | 105 |
| Cc1cc(Nc2ncc3c(n2)N(C)C(=O)N(c2cc(NC(=O)c4cccc(C(F)(F)F)c4)ccc2C)C3)n(C)n1 [Pluripotin (SC1)] | 35.1% and 35.2% | 30.4 | 22.1 | 21.8 | 7.16 | 7.23 | 12.7 | 20.3 |
| CC(C)C12CCC(C)(CC1)O2 [1,4-Cineole] | 104% and 101% | 104 | 103 | 103 | 105 | 110 | 99.4 | 97.7 |
| OC[C@H]1O[C@@H](Oc2cc(O)cc(/C=C/c3ccc(O[C@@H]4O[C@H](CO)[C@@H](O)[C@H](O)[C@H]4O)cc3O)c2)[C@H](O)[C@@H](O)[C@@H]1O [Mulberroside A] | 94.5% and 95.1% | 98.2 | 95.3 | 101 | 97.3 | 97.6 | 97.1 | 105 |
| Cc1c(-c2ccc(O)cc2)n(Cc2ccc(OCCN3CCCCCC3)cc2)c2ccc(O)cc12 [Bazedoxifene HCl] | 1.11% and 0.75% | 0.96 | 17.3 | 27.5 | 0.32 | 0.46 | 0.41 | 0.44 |
| CCOC(=O)C1=C[C@@H](OC(CC)CC)[C@H](NC(C)=O)[C@@H](N)C1 [Oseltamivir Phosphate] | 103% and 105% | 104 | 102 | 106 | 110 | 109 | 110 | 104 |
| Cc1cc(O)cc(OC2OC(CO)C(O)C(O)C2O)c1 (stereo not given) [Orcinol glucoside] | 104% and 100% | 101 | 97.5 | 104 | 102 | 106 | 108 | 95.4 |
| CN(C)CCOc1ccc(/C(=C(/CCCl)c2ccccc2)c2ccccc2)cc1 [Toremifene Citrate (Fareston, Acapodene)] | 64.7% and 56.1% | 71.9 | 53.7 | 65.5 | 56 | 55.7 | 60 | 51.7 |
| CCOC(=O)c1[nH]c2cc(Cl)ccc2c1C(C(=O)NC(C)(C)C)N(C=O)Cc1ccc(Cl)cc1 (stereo not given) | 78.9% and 75.1% | 75.3 | 68.1 | 74.4 | 44.1 | 57.5 | 77.3 | 64.2 |
